# From PubChem BioAssay (NCI)
# The panel holds about 83,000 compounds, 20% with a hit somewhere; the sample as a whole holds those more often.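 Results are percent growth after 48 hours of single-concentration exposure. 100 means growth as in untreated cells, lower positive values show inhibition; negative values down to -100 show cell death.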 The source made the active and inactive calls.
# System: HS 578T breast
# Experiment: NCI-60 one-dose screen, 48 h (100 = growth as untreated, 0 = no growth, -100 = all killed)
# Conditions: 10 µM unless noted
# Description: Growth inhibition of the HS 578T human tumor cell line is measured as a screen for anti-cancer activity. Cells are grown in 96 well plates and exposed to the test compound for 48 hours. Compounds are tested at a single concentration, which is 10^-5 M for most compounds. The reported endpoint is percent growth (GI% or GIPRCNT), where numbers from 0 - 100% represent growth inhibition, and numbers from -100% - 0 represent cell death. For example, a value of 40 represents 60% growth inhibition. A value of 0 means no net growth occurred over the course of the experiment. A value of -40 indicates 40% of cells at the beginning of the experiment died by the end of the experiment. A value of -100 means all cells are dead at the end of the experiment.
# NCI-60 Human Tumor Cell Lines Screen was performed using the standard one-dose NCI protocol, which is described in more detail at https://dtp.cancer.gov/discovery_development/nci-60/default.htm.
# Compounds with GIPRCNT values below 10 were considered active. Activity score was based on GIPRCNT using the following formula: […]
# Score is 0 for GIPRCNT values of 100 or above, 50 for GIPRCNT values of 0, and 100 for GIPRCNT values of -100.
row,SMILES,growth
1,COc1ccc(C(=O)N2NC(=O)/C(=C/c3ccc(Br)cc3)N=C2c2ccccc2)cc1,94.9% (inactive)
2,C=C(C)[C@@H]1C[C@@H]2Cc3cc(F)ccc3N1O2,99% (inactive)
3,COc1ccc(S(=O)(=O)NCCCNc2nccc(-c3c(-c4cccc([N+](=O)[O-])c4)nc4sccn34)n2)cc1,65.9% (inactive)
4,O=c1ccn(-c2ncnc3nc[nH]c23)cc1,81.7% (inactive)
5,O=C(CSc1nc2ccccc2[nH]1)c1ccc(N2CCOCC2)cc1,99% (inactive)
6,COP(=O)(OC)/C(=N\NS(=O)(=O)c1ccc(C)cc1)c1ccccc1,123% (inactive)
7,CC(=O)OC[C@]12CC[C@H]3[C@@H](C[C@H]4O[C@]45CC=CC(=O)[C@]35C)[C@]1(O)CC[C@@]2(O)[C@@](C)(O)C1CC(C)=C(C)C(=O)O1 (stereo not given in full),-1.18% (active)
8,Brc1ccc(-c2[nH]ncc2-c2c[nH]c3ccccc23)cc1,88.3% (inactive)
9,O=C(NNC(=O)N1c2ccccc2C=Cc2ccccc21)c1ccccc1,109% (inactive)
10,COc1c2occc2c(OC)c2c(=O)c(-c3cc(-c4ccc(F)cc4)c(C#N)c(N)n3)c(C)oc12,43.7% (inactive)
11,COc1cc(Cn2cc3c(c2)-c2oncc2CC3)cc(OC)c1OC,7.08% (active)
12,COc1ccc(C2=Nn3c(nnc3-n3nc(C)cc3C)SC2)cc1,7.5% (active)
13,CC(C)C1=CC2=C(C=O)C[C@@H]3[C@](C)(CCC[C@@]3(C)C(=O)OCC#CCN3CCCC3)[C@H]2CC1,67.9% (inactive)
14,COc1cc(Nc2ncccc2C(=O)NCc2cn(Cc3cccc(Oc4ccccc4)c3)nn2)cc(OC)c1,49.1% (inactive)
15,COc1cc(/C(C#N)=C/c2ccc3c(c2OC)OCO3)cc2c1OCO2,0.131% (active)
16,COc1ccc(Nc2nn3c(C)cc(C)nc3c2C(=O)Nc2ccc(C)cc2)c(OC)c1,105% (inactive)
17,CCOC(=O)CN1/C(=N/c2sc3c(c2C(=O)OCC)CCN(C(=O)OCC)C3)SC(=O)/C1=C\C(=O)OC,82.7% (inactive)
18,CCC(=O)Oc1ccc(/C(=C(/C)Cc2cccc(OC)c2)c2ccc(OCCN(C)C)cc2)cc1,93.5% (inactive)
19,Cc1ccc(C(=O)C2=Cc3cc4ccccc4n3Cc3cnnn32)cc1,94% (inactive)
20,COc1ccc(C2=CC(c3cc(OC)c(OC)c(OC)c3)NC(=O)N2)cc1OC (stereo not given),7.62% (active)

row,SMILES,growth
1,CC(C)OC(=O)N1CCOCC1,97.5% (inactive)
2,Cc1ccc(CSC(=N)N)cc1C,103% (inactive)
3,NC(N)=N/N=C/c1ccc(-c2ccc(-c3cc(Cl)cc(Cl)c3)s2)cc1,80.8% (inactive)
4,Cn1c(=O)cc(NC(=O)CN2CCN(c3cc4c(cc3F)c(=O)c(C(=O)O)cn4C3CC3)CC2)[nH]c1=O,103% (inactive)
5,c1cc2[nH]ncc2cc1-c1nc2ccc3[nH]ncc3c2c2c1CCC2,14.9% (inactive)
6,COc1ccc(/C=C2\Oc3cc(OCCCN4CCCC4)ccc3C2=O)c(OC)c1,94.5% (inactive)
7,CC(=O)Oc1csc(N(C(C)=O)c2cc(C(=O)O)cc(C(=O)O)c2)n1,95.3% (inactive)
8,COc1ccc(/C=C2\Oc3cc(OCCCN4CCCC4)ccc3C2=O)cc1,89.3% (inactive)
9,Cn1cnc2c(N3CCN(C(=O)OCc4ccc5c(Cl)cc(Cl)c(O)c5n4)CC3)nc(Cl)nc21,75.7% (inactive)
10,O=C(/C=C/c1ccccc1)c1cccc(O)c1,110% (inactive)
11,NC1N=C(SCC(=O)N2CCN(c3cc4c(cc3F)c(=O)c(C(=O)O)cn4C3CC3)CC2)NC(=O)/C1=C/c1ccc(Cl)cc1 (stereo not given),106% (inactive)
12,COc1ccc(-c2nc3sccn3c2/C=C/C(=O)c2cc(F)cc(F)c2)cc1,75.1% (inactive)
13,CCCCOc1ccc(/C=C2/SC(N3CCCC3)=NC2=O)cc1,116% (inactive)
14,COc1cc(Nc2nc(N[C@H]3CCCC[C@@H]3N)nc3cc[nH]c(=O)c23)cc(OC)c1,53.6% (inactive)
15,CC1CCC(C)N(C)C1 (stereo not given),108% (inactive)
16,Cc1ccc(-c2csc(NC(=O)CCCCl)n2)cc1,105% (inactive)
17,COc1cc(-c2nn(-c3cccc(NC(=O)c4ccccc4)c3)cc2-c2ccncc2)ccc1Cl,-1.34% (active)
18,CCN1CCN(CC(=O)N2c3cccc4cccc(c34)N(C(=O)CN3CCN(CC)CC3)C2c2cn(-c3ccccc3)nc2-c2cccc([N+](=O)[O-])c2)CC1,69.6% (inactive)
19,CCCCOc1ccc(/C=C2/SC(N3CCOCC3)=NC2=O)cc1OCC,104% (inactive)
20,O=[N+]([O-])c1ccc(-c2cn(-c3ccccc3)c(-c3ccccc3)n2)cc1,97.5% (inactive)
